RORg inh: inhibitors of mouse ROR gamma transcriptional activity; P51450; Drosophila S2 Gal4-RORgamma UAS-luciferase reporter, 20 h; Potency, µM (titrated, usually from 53.6 µM), most hits filed as inhibitors; 310,000 compounds, 5.4% hits; AID 2551; note: nearly all actives have a fitted effect of over 60% in size
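Schneider cells (Drosophila), stable Gal4 DBD–ROR gamma + UAS-luc; 1 hr cmpd preincubation; Cu2+ induction 700 uM final; 20 hr ambient; luminescence.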
GLP1R ag: activates the human GLP-1 receptor; P43220; HEK293 GLP-1R CRE-luciferase, luminescence, 4-6 h; cells express a hypersensitive GLP-1R form; Potency, µM (doses to about 45.6 µM), hits mostly activators; 380,000 compounds, 0.007% hits; AID 624172
Target sequence (P43220 whole entry, looked up): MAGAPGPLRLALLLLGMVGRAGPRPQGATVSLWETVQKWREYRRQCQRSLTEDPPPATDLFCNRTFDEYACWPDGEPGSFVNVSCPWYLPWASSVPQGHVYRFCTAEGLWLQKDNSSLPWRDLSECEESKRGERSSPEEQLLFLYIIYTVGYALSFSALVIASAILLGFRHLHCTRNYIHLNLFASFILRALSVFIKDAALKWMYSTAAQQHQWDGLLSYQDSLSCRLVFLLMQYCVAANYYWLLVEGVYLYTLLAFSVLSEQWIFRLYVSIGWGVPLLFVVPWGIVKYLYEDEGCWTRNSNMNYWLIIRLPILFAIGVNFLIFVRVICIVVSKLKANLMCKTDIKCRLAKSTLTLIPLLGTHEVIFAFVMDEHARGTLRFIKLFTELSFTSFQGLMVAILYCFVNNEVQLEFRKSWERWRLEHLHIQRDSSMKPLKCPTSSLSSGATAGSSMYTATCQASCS
GLP1R cytotox: cytotoxic in the GLP-1 receptor inverse agonist counter-screen; 410,000 compounds, 0.13% hits; HEK293 cAMP-luciferase reporter cells, luminescence, 24 h; Potency, µM (doses to about 38.3 µM), hits mostly inhibitors; AID 624418;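 note: loss of luciferase light is scored as toxicity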
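MLSMR compounds, 24 hr on cells at 37 deg C/5% CO2; luminescence after luciferase reagent (12 min RT). Inhibition counted as the undesired cytotoxic outcome.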
VP16 counter: inhibits Gal4-VP16 luciferase reporter, ROR gamma counter-screen | Drosophila S2 Gal4-VP16 UAS-luciferase, luminescence, 20 h | Potency, µM (series often up to 53.6 µM), most hits filed as inhibitors | 310,000 compounds, 3.5% hits | AID 2546;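 note: Gal4-VP16 expression switched on by copper sulfate through the metallothionein promoter; nearly all actives have a fitted effect of over 50% in size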
GLP-1R inv ag: inverse agonists of human GLP-1 receptor. AID 624417. P43220. Potency, µM (highest dose often 38.3 µM), hits mostly inhibitors. 410,000 compounds, 1.6% hits. HEK293 GLP-1R CRE-luciferase, luminescence, 24 h; GLP-1R form is constitutively active; note: nearly all actives have a fitted effect of over 55% in size
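Luminescence readout: a drop in cAMP-driven luciferase signal flags inverse agonism at a constitutively active GLP-1R stably expressed in HEK293. Compound exposure lasted 24 hr at 37 deg C, 5% CO2.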
Large screens that a line does not name were inactive. Hits are enriched below; roughly 5.9% of the tested compounds scored in any of these assays. Calls come from the whole dose curve; as a rule, active = well fitted curve in the direction sought with a large enough effect; inconclusive = small, poorly fitted or top-dose-only effect, or another doubt; inactive = no such curve, though single readings can be large; an effect the other way counts as inactive or inconclusive.

CCn1ccc(C(=O)Nc2ncc(C)s2)n1	RORg inh 11µM, VP16 counter inconclusive
CC(=O)c1cccc(NC(=O)c2noc3c2CSc2ccccc2-3)c1	none (no result: RORg inh, GLP1R ag, VP16 counter)
Cc1[nH]n2c(=O)cc(-c3ccc([N+](=O)[O-])cc3)nc2c1-c1ccccc1	GLP1R cytotox inconclusive, GLP-1R inv ag inconclusive (no result: RORg inh, VP16 counter)
CC(C)(C)OC(=O)N1CCC(c2c(C(=O)N3CCC(c4ccccc4)C3)cnn2-c2cccc(Cl)c2)CC1 (stereo unspecified)	none (no result: RORg inh, GLP1R ag, VP16 counter)
O=[N+]([O-])c1ccc(NC(=S)N2CCCC2)cc1	none
Cc1ccc(S(=O)(=O)N2C/C=C\CN(S(=O)(=O)c3ccccc3Br)CC2)cc1	GLP-1R inv ag 10µM (no result: RORg inh, VP16 counter)
COc1ccc(-c2nn3c(=O)cc(CN4CCN(C(=O)Nc5ccc(C)c(Cl)c5)CC4)nc3s2)cc1	none (no result: RORg inh, GLP1R ag, VP16 counter)
CCOc1ccc(NC(=S)NC(C)c2cccs2)cc1 (stereo unspecified)	RORg inh 3.2µM, VP16 counter 5µM
CS(=O)(=O)N1CCC2(CCN(Cc3nccs3)CC2)CC1	none (no result: GLP1R ag, GLP1R cytotox, GLP-1R inv ag)
Cc1cccc(NC(=S)NC(=O)c2cccs2)n1	RORg inh 3.5µM, GLP1R ag inconclusive, GLP1R cytotox inconclusive, VP16 counter inconclusive, GLP-1R inv ag 10µM
CC(C)(C)NS(=O)(=O)c1ccc(NC(=S)NC(=O)C2CCC2)cc1	RORg inh 17.8µM
C[C@H](c1ccccc1)N1C[C@@H](COCc2ccccc2)Oc2cc(N3CC[C@H](O)C3)ccc2S1(=O)=O	GLP-1R inv ag inconclusive (no result: RORg inh, VP16 counter)
COc1ccccc1NC(=S)NC(=O)CC(C)C	RORg inh 2.2µM, VP16 counter 13µM, GLP-1R inv ag inconclusive
C/C(=N\NC(=O)c1ccccc1O)C1C(=O)c2ccccc2C1=O	RORg inh 3.5µM, VP16 counter 3.2µM
Cc1ccc2c(c1)COc1c3ccc(C(=O)NCC4CC4)cc3nn1-2	none
COc1ccc(C(=O)O/N=C(\N)Cc2ccc(Cl)c(Cl)c2)cc1OC	RORg inh inconclusive, GLP1R cytotox 5.6µM, VP16 counter 6.3µM, GLP-1R inv ag inconclusive
CC1CCCN(C(=O)COc2ccc(-c3ccccc3)cc2)C1 (stereo unspecified)	RORg inh inconclusive, VP16 counter inconclusive, GLP-1R inv ag 11µM
CCN(CC)CCOc1c(Br)ccc2c1sc1nc3n(c(=O)c12)CCC3	GLP1R cytotox inconclusive, GLP-1R inv ag inconclusive
Oc1ccc(-c2cnc(-c3ccc(O)cc3)nc2)cc1	RORg inh 2.5µM, VP16 counter inconclusive, GLP-1R inv ag inconclusive
COc1ccc(NC(=S)N2CCN(C(c3ccccc3)c3ccccc3)CC2)cc1OC	RORg inh 8.9µM, VP16 counter 13µM, GLP-1R inv ag inconclusive
COC(=O)c1cc(=O)n(Cc2ccc(OC)c(OC)c2)c(=Nc2ccc(F)cc2)s1	RORg inh inconclusive, VP16 counter inconclusive, GLP-1R inv ag inconclusive
CC(C)Oc1ccc(C(=O)CCN2CCCCC2)cc1	RORg inh 10µM, VP16 counter 6.3µM
CCn1cc(C(=O)NCc2ccccc2Cl)c(=O)c2cc(S(=O)(=O)N3CCc4ccccc4C3)ccc21	none (no result: RORg inh, VP16 counter)
O=[N+]([O-])c1ccccc1/C=C/C=N/n1c(-c2ccc(Cl)cc2)n[nH]c1=S	RORg inh 8.9µM
Cc1cc(C)c(OCC(=O)N(Cc2ccc(N(C)C)cc2)Cc2ccco2)c(C)c1	GLP-1R inv ag inconclusive (no result: RORg inh, GLP1R ag, VP16 counter)
CC#CCOC(=O)C1=CCCN(C)C1	none (no result: GLP1R ag, GLP1R cytotox, GLP-1R inv ag)
CCOc1ccc2c(c1)c(=O)c(C(=O)c1ccccc1)cn2Cc1ccccc1F	none (no result: RORg inh, GLP1R ag, VP16 counter)
Cc1ccc(NC(=O)C2CC(=O)N(c3ccc4c5c(cccc35)CC4)C2)cc1 (stereo unspecified)	GLP-1R inv ag 10µM
CC(=O)NC(c1cccs1)c1cc([N+](=O)[O-])c2cccnc2c1O (stereo unspecified)	RORg inh 6.3µM, GLP1R cytotox inconclusive, VP16 counter 16µM, GLP-1R inv ag inconclusive
CC(C)N1CCc2c(sc(NC(=O)c3ccc([N+](=O)[O-])o3)c2C(N)=O)C1	RORg inh 7.1µM, VP16 counter inconclusive (no result: GLP1R ag, GLP1R cytotox, GLP-1R inv ag)
COc1ccc(Cl)cc1S(=O)(=O)Nc1cccc(-c2ccc(N3CCOCC3)nn2)c1	none (no result: RORg inh, GLP1R ag, VP16 counter)
CCc1c(C)nc2ncnn2c1NCCc1ccccc1	RORg inh inconclusive, VP16 counter inconclusive
O=C(N/N=C/C=C/c1ccccc1[N+](=O)[O-])c1cc(-c2ccccc2)n[nH]1	RORg inh 7.1µM, VP16 counter 14µM
Cc1cc(C)c(NC(=O)c2ccc(CNS(=O)(=O)c3cc(C(F)(F)F)ccc3Cl)cc2)c(C)c1	GLP1R cytotox inconclusive, GLP-1R inv ag 6.3µM
NC(=S)Nc1ncc(C(F)(F)F)cc1Cl	RORg inh 7.1µM, GLP1R cytotox inconclusive, VP16 counter inconclusive
COC(=O)c1c(C)[nH]c(C(=O)/C=C/c2ccccc2)c1C	RORg inh 1.4µM, VP16 counter 7.1µM
COC(=O)COc1c(Cl)cc(Cl)c2ccc(C)nc12	RORg inh inconclusive, VP16 counter 22µM
S=c1[nH]nc(COc2ccccc2)n1/N=C/C=C/c1ccccc1	RORg inh inconclusive, VP16 counter 4.5µM
CC(NC(=S)Nc1c(Br)cccc1OC(F)F)C(C)(C)C (stereo unspecified)	RORg inh 10µM, GLP1R cytotox inconclusive, VP16 counter inconclusive, GLP-1R inv ag inconclusive
COc1ccc(N(C(=O)CCl)C(C(=O)NCCc2ccccc2)c2cccs2)cc1 (stereo unspecified)	RORg inh 11µM, GLP1R cytotox inconclusive, VP16 counter inconclusive, GLP-1R inv ag inconclusive
COc1ccccc1NC(=O)CC(c1cc(OC)c(OC)c(OC)c1)N1Cc2ccccc2C1=O (stereo unspecified)	none (no result: RORg inh, VP16 counter)
O=C(CSc1nc(-c2ccccc2)cn1-c1ccccc1F)Nc1ccc(F)cc1	GLP-1R inv ag inconclusive (no result: RORg inh, GLP1R ag, VP16 counter)
Cc1ccc(NC(=O)C2CCN(S(=O)(=O)c3ccc(N4CCCC4=O)cc3)CC2)cc1Cl	RORg inh inconclusive, VP16 counter 3.16µM
Cc1cccnc1NCc1ccc(O)c2ncccc12	RORg inh inconclusive, GLP1R cytotox inconclusive, VP16 counter 2.8µM, GLP-1R inv ag 2.8µM
COc1cc2ccccc2cc1C(=O)Nc1nnc(-c2ccncc2)o1	RORg inh 7.1µM, VP16 counter 10µM
CC(=O)c1cccc(Nc2nc(-c3ccccc3)cs2)c1	GLP-1R inv ag inconclusive
CCCCC=O	none (no result: GLP1R ag, GLP1R cytotox, GLP-1R inv ag)
O=C(N/N=C/C1C(c2ccccc2)C1(Cl)Cl)c1cccc(Br)c1 (stereo unspecified)	RORg inh 4.5µM, VP16 counter 6.3µM, GLP-1R inv ag inconclusive
O=C(NNc1nc2ccccc2s1)c1ccc(F)cc1	RORg inh 0.56µM, VP16 counter 1.3µM
S=C(c1ccc(Br)cc1)N1CCCC1	none
CC(=O)CC/C=C(\C)CC/C=C(/C)CC/C=C(\C)CCC=C(C)C	none (no result: RORg inh, GLP1R cytotox, VP16 counter, GLP-1R inv ag)
COc1cc(OC)c(NC(=O)c2noc3c2CSc2ccccc2-3)cc1Cl	none (no result: RORg inh, GLP1R ag, VP16 counter)
Cc1ccc(C2(c3noc(CN(C)Cc4ccccn4)n3)CCCC2)cc1	RORg inh 16µM, GLP1R cytotox inconclusive, GLP-1R inv ag inconclusive
COc1ccccc1-c1nccc(Nc2ccc(F)cc2)n1	none (no result: GLP1R ag, GLP1R cytotox, GLP-1R inv ag)
Cc1ccc(-n2c(SCC(=O)Nc3ccc4c(c3)OCCO4)nc3c([nH]c4ccccc43)c2=O)cc1	none (no result: RORg inh, GLP1R ag, VP16 counter)

Assay outcomes: PubChem BioAssay, National Center for Advancing Translational Sciences (NCATS)
